In assay [1] the target is Aldehyde dehydrogenase, mitochondrial (Homo sapiens) (UniProt P05091). Nature of the assay: qHTS for Inhibitors of the Aldehyde Dehydrogenase Family (ALDH2) Primary screen (AID 2061308). Further: nearly all actives have a fitted effect of over 55% in size.
Assay [2] addresses Retinaldehyde dehydrogenase 3 (Homo sapiens) (UniProt P47895). The assay is described as follows: qHTS for Inhibitors of the Aldehyde Dehydrogenase Family (ALDH1A3) Validation screen (AID 2061312). Further: nearly all actives have a fitted effect of over 45% in size.
For assay [3] the target is unchanged. Nature of the assay: qHTS for Inhibitors of the Aldehyde Dehydrogenase Family (ALDH1A3) Primary screen (AID 2061315).
Assay [4] can be described thus: qHTS for Inhibitors of the Aldehyde Dehydrogenase Family (ALDH1A2, ALDH1A3, ALDH2, ALDH3A1) (AID 2061307). Further: test system not described further here; potency means the concentration at half of the fitted maximal effect; nearly all actives have a fitted effect of over 50% in size.
For assay [5], the target named is Aldehyde dehydrogenase 1A1 (Homo sapiens) (UniProt P00352). The assay is described as follows: qHTS for Inhibitors of the Aldehyde Dehydrogenase Family (ALDH1A1) Confirmatory screens (AID 2061316). Further: nearly all actives have a fitted effect of over 65% in size. Further: potency means the concentration at half of the fitted maximal effect.
Assay [6] is described as follows: BET inhibitor-based combinations targeting novel dependencies in MECOM-rearranged (r) AML: OCI-AML3 cell line (AID 2202232). Further: potency means the concentration at half of the fitted maximal effect; nearly all actives have a fitted effect of over 35% in size. To be noted: Potency: OCI-AML3 viability. The essentials:
(§1)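 A 48 hr incubation preceded viability reading by CellTiter-Glo, with 15 min room-temperature development. Dose series had 11 points; normalization used DMSO and empty wells; AUC was computed and mean-centered per line as Z-AUC.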

Assay [7] is described as follows: BET inhibitor-based combinations targeting novel dependencies in MECOM-rearranged (r) AML: HNT-34 cell line (AID 2202234). Further: potency means the concentration at half of the fitted maximal effect; nearly all actives have a fitted effect of over 35% in size. In a few lines: (§2)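 Each compound is tested in an 11-point concentration series against 500 seeded cells/well for 48 hr. The luminescent viability signal is normalized to DMSO and blank wells, then reduced to AUC and a cell-line-centred Z-AUC.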

Assay [8] in a line: BET inhibitor-based combinations targeting novel dependencies in MECOM-rearranged (r) AML: UCSD-AML1 cell line (AID 2202235). Further: potency means the concentration at half of the fitted maximal effect; nearly all actives have a fitted effect of over 40% in size. The essentials:
as §2

Assay [9] in a line: BET inhibitor-based combinations targeting novel dependencies in MECOM-rearranged (r) AML: AML-191 cell line (AID 2202236; further: potency means the concentration at half of the fitted maximal effect; nearly all actives have a fitted effect of over 35% in size). The essentials: as §1
Assay [10] in a line: BET inhibitor-based combinations targeting novel dependencies in MECOM-rearranged (r) AML: AML-194 cell line (AID 2202237; further: potency means the concentration at half of the fitted maximal effect; nearly all actives have a fitted effect of over 40% in size). In a few lines: as §1
Assay [11] concerns the target Retinal dehydrogenase 2 (Homo sapiens) (UniProt O94788). Nature of the assay: qHTS for Inhibitors of the Aldehyde Dehydrogenase Family (ALDH1A2) Confirmation screens (AID 2061314). Further: nearly all actives have a fitted effect of over 65% in size.

Inconclusive results are not listed. Values without a mark were called inactive. Activity calls are given as the source filed them. The call rests on the fitted dose curve; in most records, active means well fitted curve in the direction sought with a large enough effect; inconclusive means small, poorly fitted or top-dose-only effect, or another doubt; inactive means no such curve, though single readings can be large; an effect the other way counts as inactive or inconclusive.

Consider `Clc1ccc(OCC2=NCCN2)cc1Cl`, for which the Potency result in [1], in assay [2] and in assay [3] was “inactive” throughout.

Regarding `COc1ccc(C(C)(C)C)cc1CN[C@H]1C2CCN(CC2)[C@H]1C(c1ccccc1)c1ccccc1`, the Potency entry in assay [1], in [2] and in assay [3] was “inactive” in each case.

For `N#Cc1ccc(NC(=O)Nc2nnc(-c3ccncc3)s2)cc1Br`, the Potency result in assay [1] and in assay [3] was “inactive” throughout.

Turning to `CN(C(=O)CN1C(=O)COc2cc(Cl)c(Cl)cc21)[C@@H](CN1CCCC1)c1ccc(-c2cccc(C(N)=O)c2)cc1`, in assay [1], the Potency result was “inactive”.

In the case of `CC1=CC(=O)[C@@H](O)[C@]2(C)C3[C@@H](O)[C@@H]4OC(=O)[C@@H]([C@H]4C)[C@]3(C)C(=O)[C@H](O)[C@@H]12` (some centres not stated), the Potency result in [1] is “inactive”.

With `CC1=C(C(=O)Nc2nncs2)C(c2nn(C)cc2Cl)N=C(Nc2nc3ccccc3o2)N1` (configuration not stated), the Potency result in assay [1] and in assay [3] was “inactive” each time.

Consider `N#Cc1nc(-c2cccc3ccccc23)oc1NCc1ccccc1`, for which the Potency in assay [4] is 2520 nM (active); in [5], 7120 nM (active). The Potency result in [3] is “inactive”.

For `O=c1[nH]c2ccc(Cl)cc2c(N[C@@H]2CN3CCC2CC3)c1-c1nc2ccccc2[nH]1`, the Potency result in [1], in assay [2] and in assay [3] was “inactive” each time. In addition, the Potency in [6] was 417 nM (active); in [7], 590 nM (active); in assay [8], 417 nM (active); in assay [9], 417 nM (active); in [10] it was 332 nM (active).

`C[C@@H]1C[C@@H](O)[C@]2(O)O[C@@H]3C[C@@]4(C=O)C(CC[C@@H]5C4CC[C@]4(C)[C@@H](C6=CC(=O)OC6)CC[C@]54O)C[C@H]3O[C@@H]2O1` (some centres not stated): in assay [1], the Potency entry is “inactive”.

As for `C[C@@H]1C[C@@H](O)[C@]2(O)O[C@@H]3C[C@@]4(C=O)C(CC[C@@H]5C4CC[C@]4(C)[C@@](O)(C6=CC(=O)OC6)CC[C@]54O)C[C@H]3OC2O1` (some centres not stated), the Potency entry in assay [1] is “inactive”.

On to `CCc1nn2c(=O)c(C)c(N3CCNCC3)nc2s1`, for which the Potency entry in [1] and in assay [3] was “inactive” throughout.

Turning to `C=C1[C@@H](C)C2[C@H](Cc3ccccc3)NC(=O)[C@@]23C(/C=C/C[C@H](C)C[C@@](C)(O)/C=C/[C@@H]3OC(C)=O)[C@@H]1O` (some centres not stated), the Potency entry in assay [1] and in [3] was “inactive” each time.

In the case of `C[C@@H]1CCC/C=C/[C@H]2C[C@@H](O)C[C@@H]2[C@@H](O)/C=C/C(=O)O1`, the Potency entry in [1] and in assay [3] was “inactive” throughout.

For the molecule `CC1CCCC(O)CC(=O)Cc2cc(O)cc(O)c2C(=O)O1` (configuration not stated), the Potency entry in assay [1] and in assay [3] was “inactive” throughout.

As to `C[C@H]1O[C@@H](O[C@H]2CC[C@]3(CO)C4CC[C@]5(C)[C@@H](C6=CC(=O)OC6)CC[C@]5(O)[C@@H]4CC[C@H]3C2)[C@H](O)[C@H](O)[C@@H]1O[C@@H]1O[C@H](CO)[C@@H](O)[C@H](O)[C@H]1O` (some centres not stated), the Potency result in assay [1], in assay [11], in assay [3] and in assay [5] was “inactive” throughout.

For `C=C1C(=O)O[C@@H]2[C@H]3C(=C)[C@@H](O)C[C@H]3C(=C)C[C@@H](O)[C@@H]12`, in assay [1], the Potency result is “inactive”.

Take `C[C@H]1CN(Cc2ccc(CC(=O)N3CCC(Nc4cccc(F)c4)CC3)cc2)CCN1`: the Potency entry in [1], in [2] and in assay [3] was “inactive” throughout.

In the case of `COC1CC(O[C@H]2CC[C@]3(C)C4CC[C@]5(C)[C@@H](C6=CC(=O)OC6)[C@@H](OC(C)=O)C[C@]5(O)C4CC[C@@H]3C2)OC(C)C1O` (some centres not stated), the Potency entry in [1] is “inactive”.

Regarding `COC1C(O)C(C)OC(OC2C(CO)O[C@@H](O[C@@H]3CC4CCC5C(CC[C@]6(C)[C@@H](C7=CC(=O)OC7)CC[C@]56O)[C@@]4(C)[C@H](OC(C)=O)C3)C(O)C2O)C1O` (some centres not stated), the Potency result in [1] and in assay [3] was “inactive” in each case.

In the case of `COC1C=CC23c4cc5c(cc4COC2(O)CN(C)C3C1)OCO5` (configuration not stated), the Potency entry in [1] and in assay [3] was “inactive” in each case.

With `CC(=O)OCC(N)C(=O)c1ccccc1` (configuration not stated), the Potency result in [1] is “inactive”.

Regarding `C=C[C@H]1CN2CC[C@H]1C[C@@H]2[C@@H](O)c1ccnc2ccccc12`, the Potency result in assay [1] and in assay [3] was “inactive” each time.

Take `C=C(CO)[C@@]12O[C@@H]1[C@@]1(C)C(=CC2=O)CC[C@@H](O)[C@@H]1C`: the Potency entry in assay [1] and in assay [3] was “inactive” throughout.

Turning to `Cc1c(P(=S)(c2ccccc2)c2ccccc2)[n+]2ccccc2n1C`, the Potency result in assay [1] and in [3] was “inactive” throughout.

For the molecule `CCc1nn2c(=O)c(F)c(N3CCNCC3)nc2s1`, the Potency result in assay [1] and in [3] was “inactive” each time.

As to `COc1ccc(C23CCC(=O)C=C2N(C)CC3)cc1OC` (configuration not stated), the Potency result in assay [1] and in assay [3] was “inactive” each time.

For the molecule `CC(=O)Nc1ncc(S(=O)(=O)N2CCOCC2)s1`, the Potency entry in [1] and in [3] was “inactive” in each case.

On to `COc1cccc(CNc2ccc(C(=O)Nc3nccs3)cc2)c1O`, for which the Potency entry in assay [1] and in assay [3] was “inactive” each time.

For the molecule `C[C@H]1O[C@@H](O[C@H]2CC[C@]3(C=O)C4CC[C@]5(C)[C@@H](C6=CC(=O)OC6)CC[C@]5(O)[C@@H]4CC[C@]3(O)C2)C[C@@H](O)[C@@H]1O` (some centres not stated), the Potency result in assay [1] and in assay [3] was “inactive” each time.

With `CC(C)CCn1c(CN2CCN(C(=O)C3CC3)CC2)nc2c1c(=O)n(C)c(=O)n2C`, the Potency result in [1] and in [3] was “inactive” throughout.

On to `COC1CC(O[C@H]2CC[C@]3(C=O)C4CC[C@]5(C)[C@@H](C6=CC(=O)OC6)CC[C@]5(O)[C@@H]4CC[C@]3(O)C2)OC(C)C1O[C@@H]1O[C@H](CO)[C@@H](O)[C@H](O)[C@H]1O` (some centres not stated), for which the Potency entry in assay [1] and in assay [3] was “inactive” in each case.

These data come from PubChem BioAssay (NCATS).
